# According to PubChem BioAssay (NCATS):
# Inconclusive results are not listed. Where a call stands in place of a potency, no number is given. Unmarked numbers belong to inactive results. The source made the active and inactive calls. Calls follow the shape of the dose curve; as a rule, active = well fitted curve in the direction sought with a large enough effect; inconclusive = small, poorly fitted or top-dose-only effect, or another doubt; inactive = no such curve, though single readings can be large; an effect the other way counts as inactive or inconclusive.
# Experiments:
# [1] = P-glycoprotein substrates identified in KB-3-1 adenocarcinoma cell line, qHTS therapeutic library screen (AID 1346986); settings: KB-3-1 parental cells viability, CellTiter-Glo, 72 h; series mostly up to 44.5 µM; also: nearly all actives have a fitted effect of over 60% in size
# Outline: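 Compounds were tested in dose-response against KB-3-1 and KB-8-5-11 cells at 37 degree C for 72 h, and viability was measured by luminescence. AC50 values came from curve fitting with class-based activity calls.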
# [2] = P-glycoprotein substrates identified in KB-8-5-11 adenocarcinoma cell line, qHTS therapeutic library screen (AID 1346987); settings: KB-8-5-11 (P-gp overexpressing) viability, CellTiter-Glo, 72 h; series mostly up to 44.5 µM; also: nearly all actives have a fitted effect of over 65% in size
# Outline: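 KB-8-5-11: colchicine-selected sub-line of KB-3-1 over-expressing P-gp; assay medium lacked colchicine. 72 h drug exposure at 37 degree C, CellTiter-Glo.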
compound,measurement,setting,value
CC12CCC3C(C)(C)C(O)CCC3(C)C1Cc1c(oc(C(=O)O)cc1=O)O2 (configuration not stated),Potency,[1],inactive
same,Potency,[2],inactive
COc1ccc2c(c1)OC[C@]1(O)c3cc4c(cc3O[C@H]21)OCO4,Potency,[1],inactive
same,Potency,[2],inactive
CCN[C@@H]1C[C@H](N)[C@@H](O[C@H]2OC(CN)=CC[C@H]2N)[C@H](O)[C@H]1O[C@H]1OC[C@](C)(O)[C@H](NC)[C@H]1O,Potency,[1],inactive
same,Potency,[2],inactive
C=CC(C)(O)CC/C=C(\C)C(=O)OCC1OC(OC2CCC3(C)C(CCC4(C)C3CC=C3C5CC(C)(C)C(O)CC5(C(=O)O)CCC34C)C2(C)C)C(O)C(OC2OC(CO)C(O)C(OC3OC(CO)C(O)C(OC4OC(COC5OC(CO)C(O)C(O)C5O)C(O)C(O)C4O)C3O)C2O)C1O (configuration not stated),outcome,[1],inactive [at 9.29 µM]
same,"activity change, negative = cytotoxicity",[2],5.27% [at 9.29 µM]
C[C@@H]1O[C@@H](O[C@H]2[C@H](OC(=O)[C@]34CCC(C)(C)C[C@H]3C3=CCC5[C@@]6(C)CC[C@H](O[C@@H]7O[C@H](CO[C@@H]8OC[C@H](O)[C@H](O)[C@H]8O)[C@@H](O)[C@H](O)[C@H]7O)C(C)(C)C6CC[C@@]5(C)[C@]3(C)C[C@H]4O)OC[C@@H](O)[C@@H]2O)[C@H](O)[C@H](O)[C@H]1O[C@@H]1OC[C@H](O)[C@H](O[C@@H]2OC[C@@H](O)[C@H](O)[C@H]2O)[C@H]1O (some centres not stated),outcome,[1],inactive [at 9.29 µM]
same,"activity change, negative = cytotoxicity",[2],1.25% [at 9.29 µM]
CC(=O)O[C@@H]1[C@H](O[C@@H]2O[C@H](CO)[C@@H](O)[C@H](O)[C@H]2O)[C@@H](O[C@@H]2O[C@@H](C)[C@H](O)[C@@H](O[C@@H]3O[C@H](CO)[C@@H](O)[C@H](O)[C@H]3O)[C@H]2O)[C@H](OC(=O)C23CCC4(C)C(=CCC5C6(C)CC(O)C(O[C@@H]7O[C@H](C(=O)O)[C@@H](O)[C@H](O)[C@H]7O)C(C)(C(=O)O)C6CCC54C)C2CC(C)(C)CC3O)O[C@@H]1C (some centres not stated),outcome,[1],inactive [at 9.29 µM]
same,outcome,[2],inactive [at 9.29 µM]
